From PubChem BioAssay (NCATS)
Several values for one entry are separate records, joined by “and”; a condition that tells them apart may be missing. Equal entries are not always repeated. Results filed as inconclusive are left out. Activity calls are given as the source filed them. Unless noted, the call rests on the fitted dose curve; in most records, active means well fitted curve in the direction sought with a large enough effect; inconclusive means small, poorly fitted or top-dose-only effect, or another doubt; inactive means no such curve, though single readings can be large; an effect the other way counts as inactive or inconclusive.

How the values were obtained:
[1] = Cell Viability - BJ (AID 421; calls by dose curve;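 further: potency means the concentration at half of the fitted maximal effect; cells exposed to compound for 40 hours at 37 °C before readout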); details: BJ fibroblast viability, qHTS
In short: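 Luminescent ATP signal (CellTiter-Glo, 20 min at room temperature) served as the read-out of viable BJ cells after 40 hours of compound treatment. Responses were scaled between DMSO and 100 uM tamoxifen, and AC50 values were obtained by Hill modeling.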

[2] = Cell Viability - Jurkat (AID 426;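 active means dose-dependent loss of cell ATP signal giving a full or clear fitted curve, ranked by lower potency value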; further: potency means the concentration at half of the fitted maximal effect); details: qHTS
In short: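 Jurkat (clone E6-1, human T-cell leukemia) cells, 5000/well in complete medium, were exposed to compound for 40 hr at 37 °C. Viability was read as intracellular ATP by CellTiter-Glo luminescence; AC50 came from Hill fits of concentration-response data.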

[3] = Cell Viability - Hek293 (AID 427;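 active means compounds whose dose-response curve shows a full or clear partial loss of cell viability, called from curve shape rather than a numeric limit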;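 further: potency means the concentration at half of the fitted maximal effect; cells exposed to compound for 40 hours at 37 °C before reading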); details: qHTS
In short: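 Luminescent ATP read-out (CellTiter-Glo, 20 min RT) after 40 hr compound exposure at 37 °C in complete medium. Signal normalized to DMSO (basal) and 100 uM tamoxifen (100% inhibition); concentration-response fitted with the standard Hill equation to give AC50.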

[4] = Cell Viability - MRC5 (AID 434; calls by dose curve;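 further: potency means the concentration at half of the fitted maximal effect; potency reflects cytotoxicity seen as loss of intracellular ATP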); details: MRC5 lung fibroblast viability, qHTS
In short: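 qHTS cytotoxicity in human lung fibroblast MRC5 cells; 40 hr treatment, 37 °C; cellular ATP by luciferase luminescence; DMSO = 0%, 100 uM tamoxifen = 100% inhibition; Hill-fit AC50.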

[5] = Cell Viability - Mesenchymal (AID 546); details: mesenchymal cells viability, qHTS; series mostly up to 91.7 µM;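 further: cells exposed to compound for 40 hours before reading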
In short: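 AC50 values reflect the drop in intracellular ATP in a human kidney mesenchymal line derived from normal glomeruli. Treatment lasts 40 hr at 37 °C in complete medium, and the signal comes from CellTiter-Glo luminescence.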

[6] = Cellular Toxicity (caspase-3) SHSY5Y (AID 657); details: SH-SY5Y caspase-3 activation, DMSO zero, 10 µM staurosporine = 100%; series mostly up to 91.7 µM
In short: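 SH-SY5Y human neuroblastoma cells, 1500/well, exposed to compound for 16 hours at 37 °C in complete medium. Caspase-3/7 activity read by Caspase-Glo luminescence after 1 hr at room temperature, normalized to DMSO and 10 uM staurosporine; AC50 from Hill fit.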

[7] = Cellular Toxicity (caspase-3) MRC-5 (AID 659); details: MRC-5 cells, luminescence, normalized: DMSO 0%, 10 µM staurosporine 100%; series mostly up to 91.7 µM
In short: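 Concentration-dependent caspase 3/7 activation is measured in human normal lung fibroblasts (MRC-5) following 16-hour treatment. AC50 values come from standard Hill-equation modeling of luminescence normalized to DMSO and 10 uM staurosporine.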

[8] = Cellular Toxicity (caspase-3) Mesangial (AID 660); details: mesangial cells, normalized: DMSO 0%, 100 µM tamoxifen 100%; series mostly up to 91.7 µM;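 further: cells exposed to compound for 16 h before the caspase read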
In short: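 Human renal glomerular mesangial cells (1000/well) were treated with compounds for 16 h at 37 °C in complete medium, then caspase 3/7 activity was read by Caspase-Glo luminescence. Data were normalized to DMSO and 100 uM tamoxifen; AC50 from Hill fits.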

[9] = Cellular Toxicity (caspase-3) SK-N-SH (AID 661); details: SK-N-SH caspase-3 activation, qHTS; series mostly up to 91.7 µM
In short: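 SK-N-SH human neuroblastoma cells (1500/well) were treated with compounds for 16 hr at 37 °C in complete medium; caspase 3/7 activity was read by Caspase-Glo luminescence. AC50 came from Hill fits of data normalized to DMSO and 10 uM staurosporine.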

[10] = Cellular Toxicity (caspase-3) Hek293 (AID 664); details: HEK293 caspase-3 activation, DMSO = 0%, 100 µM tamoxifen = 100%; at 92.2 µM (top of the series);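 further: cells exposed to compound for 16 h at 37 °C before readout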
In short: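 HEK293 cells were exposed to compounds in complete medium for 16 hr at 37 °C, then caspase-3/7 activity was read by Caspase-Glo 3/7 luminescence after 20 min at room temperature. Data normalized to DMSO and 100 uM tamoxifen; AC50 from Hill fits.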

[11] = Cellular Toxicity (caspase-3) N2a (AID 665); details: N2a cells, luminescence, normalized: DMSO 0%, 10 µM staurosporine 100%; series mostly up to 92.2 µM;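 further: compound exposure lasted 16 h at 37 °C before readout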
In short: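 Mouse N2a neuroblastoma cells (1500/well) were treated with compounds for 16 h at 37 °C, then caspase-3/7 activity was read by Caspase-Glo luminescence after 1 h at room temperature. Data were normalized to DMSO and 10 uM staurosporine; AC50 from Hill fits.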

[12] = Cell Viability - LYMP1-002 - Assay at 16 hr (AID 948); details: LYMP1-002 lymphoblastoid cell viability; series mostly up to 92.2 µM;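 further: 0% = DMSO alone and full effect = 92 µM tetraoctylammonium bromide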
In short: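 LYMP1-002 human lymphoblastoid cells, 2500/well, were treated with compounds for 16 hr at 37 C in complete medium. Viability was read as intracellular ATP by CellTiter-Glo luminescence, and AC50 was derived from a Hill fit to concentration-response data.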

[13] = MultiTox-Fluor Cytotoxicity Assay - LYMP1-003 - Dead Cells (AID 961); details: LYMP1-003 lymphoblastoid cells, dead-cell protease fluorescence; series mostly up to 92.2 µM;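 further: 0% = DMSO and 100% = tetraoctylammonium bromide; nearly all actives have a fitted effect of over 70% in size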
In short: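 Human lymphoblastoid LYMP1-003 cells (2500/well) were treated with compounds for 16 hr at 37 C in complete medium. Dead-cell protease release was read by bis-AAF-R110 fluorescence (Ex/Em 485/520). AC50 came from Hill fits, normalized to DMSO and 15 uM tetraoctylammonium bromide.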

[14] = MultiTox-Fluor Cytotoxicity Assay - LYMP1-003 - Live Cells (AID 962); details: LYMP1-003 lymphoblastoid cells, MultiTox-Fluor live-cell protease fluorescence; series mostly up to 92.2 µM;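 further: 0% = DMSO only and full loss = 92 µM tetraoctylammonium bromide; cytotoxic hits lower the live-cell protease signal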
In short: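 LYMP1-003 human lymphoblastoid cells (2500/well) in complete medium were preincubated 5 hr at 37 C, then exposed to compounds for 16 hr at 37 C. Live-cell protease cleavage of GF-AFC read by fluorescence (Ex/Em 405/510); AC50 from Hill fits.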

[15] = Cell Viability - LYMP1-003 - Assay at 24 hr (AID 963); details: LYMP1-003 lymphoblastoid cell viability; series mostly up to 92.2 µM;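 further: plate controls were DMSO only for no effect and tetraoctylammonium bromide positive control for full effect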
In short: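 Human lymphoblastoid LYMP1-003 cells (2500/well) were rested 5 hr at 37 C, then exposed to compounds in complete medium for 24 hr at 37 C. Cellular ATP was quantified by CellTiter-Glo luminescence, and AC50 values came from Hill fits of concentration-response data.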

[16] = Cell Viability - LYMP2-008 (AID 980); details: LYMP2-008 lymphoblastoid cell viability, qHTS; series mostly up to 92.2 µM; further: on the % scale 0 is the no-effect control and ±100 the full control effect; nearly all actives have a fitted effect of over 60% in size
In short: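 Human lymphoblastoid cells (2500/well) were plated, held 5 hr at 37 C, then exposed to compounds for 24 hr at 37 C in complete medium. Intracellular ATP was read by CellTiter-Glo luminescence; AC50 from Hill-fitted concentration-response.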

[17] = qHTS Assay for Identification of Small Molecule Inducers of Hypoxia Response (AID 2120; active means well fitted curve in the direction sought with a large enough effect in the signal ratio, with a control signal flat, not every such curve was filed as active; the % refers to the signal ratio; further: 0% is about no effect); details: hypoxia response reporter cells, beta-lactamase ratio readout; series mostly up to 104 µM
In short: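 HRE-beta-lactamase reporter in CellSensor HRE-bla ME-180 cells, 2500 cells/well in Opti-MEM with 0.5% dialyzed FBS; compounds tested as titration series, 17 h at 37 degrees C. CCF4 substrate 2.5 h at room temperature; AC50 from 460/530 nm ratio.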

[18] = molecular target: Peroxisome proliferator-activated receptor alpha (Homo sapiens) (UniProt Q07869); experiment: qHTS assay for small molecule agonists of the peroxisome proliferator-activated receptor alpha (PPARalpha) signaling pathway (AID 651778); details: PathHunter PPARalpha complementation, chemiluminescence, 6 h; active compounds read high; further: % of control where 0% means no effect
Chain of Peroxisome proliferator-activated receptor alpha (Homo sapiens) (Q07869 whole entry, looked up): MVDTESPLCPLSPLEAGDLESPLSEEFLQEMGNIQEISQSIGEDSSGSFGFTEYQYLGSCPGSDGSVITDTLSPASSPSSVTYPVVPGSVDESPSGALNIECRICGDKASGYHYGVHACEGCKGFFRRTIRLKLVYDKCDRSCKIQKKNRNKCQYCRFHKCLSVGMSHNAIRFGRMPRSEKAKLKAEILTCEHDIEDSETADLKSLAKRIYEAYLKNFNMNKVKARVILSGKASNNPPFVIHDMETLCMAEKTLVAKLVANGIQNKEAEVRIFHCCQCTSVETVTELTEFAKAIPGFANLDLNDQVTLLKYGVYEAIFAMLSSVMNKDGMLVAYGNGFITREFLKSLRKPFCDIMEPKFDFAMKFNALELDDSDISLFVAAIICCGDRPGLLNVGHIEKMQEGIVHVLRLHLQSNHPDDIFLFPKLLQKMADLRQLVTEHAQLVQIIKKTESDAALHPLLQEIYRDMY
In short: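 Chemiluminescence from complemented enzyme reported PPARalpha activation in cells after 6 hr of compound treatment at 37 C. The detection reagent was incubated for 60 min at room temperature, and compounds were scored as agonists.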

[19] = qHTS assay for small molecule agonists of the antioxidant response element (ARE) signaling pathway measured by Nrf2-dependant transcriptional activity - cell viability counter screen (AID 720653; active means well fitted curve in the direction sought with a large enough effect in the repeat runs; an effect the other way counts as inactive or inconclusive; further: on the % scale 0 is the no-effect control and ±100 the full control effect); details: ARE-bla HepG2 viability, CellTiter-Glo ATP luminescence, 16 h; active compounds read low
In short: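 Cytotoxicity counter screen: intracellular ATP quantified by CellTiter-Glo luminescence in the same ARE-bla HepG2 plates, after 16 h compound exposure and a 2 h beta-lactamase substrate step.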

[20] = qHTS assay for cell viability of the p53RE-bla HCT-116 cell line (AID 743292); details: p53RE-bla HCT-116 viability, ATP luminescence, 16 h; series mostly up to 95 µM; further: on the % scale 0 is the no-effect control and ±100 the full control effect; nearly all actives have a fitted effect of over 55% in size
In short: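 ATP-based luminescent viability (CellTiter-Glo, 30 min RT) after 16 h compound treatment at 37 C of p53RE-bla HCT-116 cells, seeded at 4,000 cells/well and rested 5 h before dosing.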

Clc1ccccc1
inactive: Potency [1] > 92 µM | Potency [2] > 92 µM | Potency [3] > 92 µM | Potency [4] > 92 µM | Potency [5] | outcome [6] | outcome [7] | outcome [8] | Potency [9] | caspase-3 activation [10] 0.224% | outcome [11] | outcome [12] | Potency [13] | outcome [14] | outcome [15] | Potency [16] | Potency [17] | max response [18] -0.13% | max response [19] -18.9% | Potency [20]

C=CCCl
inactive: Potency [1] > 92 µM | Potency [2] > 92 µM | Potency [3] > 92 µM | Potency [4] > 92 µM | Potency [5] | outcome [6] | outcome [7] | outcome [8] | Potency [9] | caspase-3 activation [10] 0.123% | outcome [11] | outcome [12] | Potency [13] | outcome [14] | outcome [15] | Potency [16] | Potency [17] | max response [18] -5.35% | max response [19] -2.66% | Potency [20]

CCC[N+](=O)[O-]
inactive: Potency [1] > 92 µM | Potency [2] > 92 µM | Potency [3] > 92 µM | Potency [4] > 92 µM | Potency [5] | outcome [6] | outcome [7] | outcome [8] | Potency [9] | caspase-3 activation [10] 0.185% | outcome [11] | outcome [12] | Potency [13] | outcome [14] | outcome [15] | Potency [16] | Potency [17] | max response [18] -0.431% | max response [19] -3.7% | Potency [20]

CC(C)(OOC(C)(C)c1ccccc1)c1ccccc1
inactive: Potency [1] > 92 µM | Potency [2] > 92 µM | Potency [3] > 92 µM | Potency [4] > 92 µM | Potency [5] | outcome [6] | outcome [7] | outcome [8] | Potency [9] | caspase-3 activation [10] 4.99% | outcome [11] | outcome [12] | Potency [13] | outcome [14] | outcome [15] | Potency [16] | Potency [17] | max response [18] -0.439% and 3.52% | max response [19] -15.2% and -2.58% | Potency [20]

O=[N+]([O-])CCO
inactive: Potency [1] > 92 µM | Potency [2] > 92 µM | Potency [3] > 92 µM | Potency [4] > 92 µM | Potency [5] | outcome [6] | outcome [7] | outcome [8] | Potency [9] | caspase-3 activation [10] 0.0344% | outcome [11] | outcome [12] | Potency [13] | outcome [14] | outcome [15] | Potency [16] | Potency [17] | max response [18] -2.47% | max response [19] -2% | Potency [20]

Nc1ccc(Cl)c(Cl)c1
inactive: Potency [1] > 92 µM | Potency [2] > 92 µM | Potency [3] > 92 µM | Potency [4] > 92 µM | Potency [5] | outcome [6] | outcome [7] | outcome [8] | Potency [9] | caspase-3 activation [10] 0.307% | outcome [11] | outcome [12] | Potency [13] | outcome [14] | outcome [15] | Potency [16] | Potency [17] | max response [18] -1.3% | max response [19] -17.9% | Potency [20]
